Hits are enriched below; roughly 13% of the tested compounds scored in any of these assays.
Pf growth 96h: P. falciparum growth inhibition at 96 hours; P. falciparum luciferase reporter growth, 96 h; Potency, µM (doses to about 28.7 µM), most hits filed as inhibitors; 320,000 compounds, 6.9% hits
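P. falciparum expressing integrated firefly luciferase grown in erythrocytes (2% hematocrit, 0.05% parasitemia final) with compounds for 96 hours at 37 C, 5% CO2. Growth inhibition read as loss of luminescence after adding luciferase detection reagent.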
HCV inhibitor: blocks hepatitis C virus; 340,000 compounds, 3.4% hits; AID 651820; Huh7.5.1 HCVcc-Cre infection, luciferase reporter, 44 h; Potency, µM (highest dose often 41.8 µM), hits mostly inhibitors
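Luciferase read-out (15 sec integration) after a 15 min room-temperature substrate step quantifies HCVcc-Cre infection. Cells, 1,000 per well, had compound added 4 h post-plating, then virus at ~0.5 moi, and were cultured 44 h.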
HCMV antiviral: inhibitors of human cytomegalovirus. HFF cells, HCMV-luciferase reporter, 72 h; stronger effect = lower value. 410,000 compounds, 4.5% hits. activity change, negative = inhibition, % at 57.5 µM. AID 1259415; in the data active = activity change below about -60%; inconclusive = no clear call, values can overlap the other calls; inactive = above about -39%
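Inhibition of viral replication was scored as loss of reporter luminescence in HFFs infected with HCMV-luciferase (MOI 1 PFU/cell) for 72 h; compounds tested at 2 doses, normalized to buffer and Salinomycin controls.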
Pf growth 48h: inhibits P. falciparum growth in the first generation, 48 h; P. falciparum luciferase growth in erythrocytes, 48 h; Potency, µM (doses to about 28.7 µM), actives largely listed as inhibitors; 310,000 compounds, 5.9% hits; AID 504832
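Firefly luciferase activity from engineered P. falciparum reports growth; inhibitors lower the luminescent signal. Cultures contained 2% hematocrit erythrocytes at 0.1% final parasitemia.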
Each line names hits and unclear results; the compound was inactive in the other large screens. Unless noted, calls come from the whole dose curve; as a rule, active = well fitted inhibition curve with a large enough effect; inconclusive = small, poorly fitted or top-dose-only effect, or another doubt; inactive = no such curve, though single readings can be large or run the other way.

C[C@@H]1O[C@@H](Oc2c(-c3cc(O)c(O)c(O)c3)oc3cc(O)cc(O)c3c2=O)[C@H](O)[C@H](O)[C@H]1O	Pf growth 96h inconclusive, Pf growth 48h 13µM
CCN1CCN(c2ccc(S(=O)(=O)N3CCOCC3)cc2NC(=O)COc2ccc(F)cc2Cl)CC1	Pf growth 96h 4.7µM, Pf growth 48h inconclusive
CC1CCCC(NC(=O)C2N(CCCN3CCCC3)C(=O)C3C(C(=O)Nc4ccc(Cl)cc4)C4C=CC32O4)C1C (configuration not stated)	Pf growth 96h 5.86µM, HCMV antiviral inconclusive, Pf growth 48h inconclusive
COc1ccc(NS(=O)(=O)c2cc(OC)ccc2OC)cc1	none (no result: Pf growth 96h, Pf growth 48h)
CC1Cc2cc(S(=O)(=O)N3CCN(C)CC3)ccc2N1C(=O)C1CC1 (configuration not stated)	Pf growth 96h 5.86µM, Pf growth 48h inconclusive
CCc1ccc(CNC(=O)c2cnc3sc4cc(OC)ccc4n3c2=O)cc1	none (no result: Pf growth 96h, HCV inhibitor, Pf growth 48h)
COC(=O)c1cccc(C23CC4(C2)[C@H](CN(CC2CCCCC2)[C@@H]4c2ccccc2)C3c2ccccc2)c1 (some centres not stated)	Pf growth 96h 4.15µM, Pf growth 48h 10.4µM
Cc1cccc(N2CCN(C(=O)c3ccc(CS(=O)(=O)c4ccccc4C)o3)CC2C)c1 (configuration not stated)	HCMV antiviral -66.8, Pf growth 48h 13.1µM
COc1ccc2c(c1)c1c(c(=O)n(Cc3ccccc3)c(=O)n1CC(=O)Nc1ccccc1OC)n2C	none (no result: Pf growth 96h, HCV inhibitor, Pf growth 48h)
COc1cc(-c2cc(C(=O)NCc3ccco3)c3ccccc3n2)cc(OC)c1OC	Pf growth 96h 10µM, HCV inhibitor inconclusive, Pf growth 48h inconclusive
CCC(=O)N1CCCc2cc(S(=O)(=O)N3CCN(c4ccccc4F)CC3)ccc21	HCV inhibitor 12.6µM, HCMV antiviral inconclusive (no result: Pf growth 48h)
CCN1CCc2nc3sc(C(=O)c4ccccc4)c(N)c3cc2C1	none (no result: Pf growth 96h, HCV inhibitor, Pf growth 48h)
COc1ccc(NC(=S)c2ccncc2)cc1	Pf growth 96h 10.4µM
O=C(NNC(=O)c1csc(-c2cccs2)n1)c1ccc(Cl)cc1	HCMV antiviral -103.2 (no result: Pf growth 96h, HCV inhibitor, Pf growth 48h)
Cc1cccc(CN2CCC(C(N)=O)CC2)c1	Pf growth 96h inconclusive (no result: Pf growth 48h)
CC(C)c1ccc(C2N3CC4(C)CN2CC(c2ccccc2)(C3)C4=O)cc1 (configuration not stated)	none (no result: Pf growth 96h, HCV inhibitor, Pf growth 48h)
CCN(CC)S(=O)(=O)c1cc(C)ccc1NC(=S)Nc1cccnc1	HCV inhibitor 11µM, HCMV antiviral -69
CSCCC(NC(=O)c1ccccc1)C(=O)N1CCN(C(=O)c2ccccc2)CC1 (configuration not stated)	none (no result: Pf growth 96h, Pf growth 48h)
O=C1CCCC(=O)N1c1ccc(O)cc1	Pf growth 96h 12µM
COc1ccc2c(c1)c1c(c(=O)n(-c3ccc(F)c(Cl)c3)c(=O)n1Cc1ccccc1C)n2C	none (no result: Pf growth 96h, HCV inhibitor, Pf growth 48h)
CC(=O)N(C)c1ccc(N=Nc2c(C)[nH]n(-c3ccccc3)c2=O)cc1	Pf growth 96h 11.7µM, HCV inhibitor inconclusive, Pf growth 48h inconclusive
c1cc2c(cc1OCCNC1CCCC1)CCC2	Pf growth 96h 12µM (no result: HCV inhibitor, HCMV antiviral)
Cc1ccc(-c2nc(NC(=O)CSc3ncnc4sc5c(c34)CCC(C)C5)ns2)cc1 (configuration not stated)	none (no result: Pf growth 96h, HCV inhibitor, Pf growth 48h)
CCC(Sc1ncc(S(=O)(=O)c2ccc(Cl)cc2)c(=O)[nH]1)C(=O)Nc1ccc(OC)cc1 (configuration not stated)	none (no result: Pf growth 96h, HCV inhibitor, Pf growth 48h)
CCOC(=O)c1ccccc1OCc1cc(/C=N/NC(=O)c2cccnc2)ccc1OC	none
O=C(Nc1ccccc1Oc1cccnc1)C1CCCN(Cc2ccccc2O)C1 (configuration not stated)	Pf growth 48h 13µM
COc1ccc(OC)c(NC(=O)CCc2c(C)nn(-c3ccc(N4CCCC4)nn3)c2C)c1	none (no result: Pf growth 96h, HCV inhibitor, Pf growth 48h)
O=C(C[n+]1ccccc1)N/N=C/c1ccc(Cl)cc1	Pf growth 96h 7.4µM, Pf growth 48h inconclusive
CC(=O)c1cccc(NC(=O)c2c(-c3ccccc3)c(-c3ccccc3)nn(C)c2=O)c1	none (no result: Pf growth 96h, HCV inhibitor, Pf growth 48h)
CN(C)c1ccc(/C=C(\NC(=O)c2ccccc2)C(=O)NCCN2CCOCC2)cc1	Pf growth 96h 9.28µM
COc1cccc(NC(=O)Nc2cc(-c3cn4cccnc4n3)ccc2OC)c1	none (no result: Pf growth 96h, HCV inhibitor, Pf growth 48h)
Cc1cnc(C(=O)Nc2ccccc2C(=O)N2CCOCC2)cn1	Pf growth 96h 3.7µM
Cc1cc(C)cc(NC(=O)CCCn2nc(C)c3c(C)n(-c4ccccc4)nc3c2=O)c1	Pf growth 96h 13µM

Bioassay records deposited in PubChem by National Center for Advancing Translational Sciences (NCATS).
